Screen size: about 150,000 compounds; about 540 (0.36%) showed an effect of 50% or more. The list comes from a sample in which strong results are over-represented; it also holds similar structures and randomly drawn compounds.
System: Plasmodium falciparum
Experiment: Primary screen in NF54 nanoGlo assay, in single point, at 2uM, 72h; a lower Z score goes with more inhibition
Type: functional, Erythrocyte
Conditions: timepoint 72 hour

Question: How did the “% Inhibition” value turn out when `CN1CCC(N(Cc2ccccc2)C(=O)c2cc3cnccc3[nH]2)CC1` was run?
Answer: Its value is 52%.

Question: And the Z score?
Answer: Its Z score is -7.83.

Question: Which results are given for `O=C(NCC1CC1)c1cc2c(OCc3ccc(Cl)cc3)cccc2[nH]1`?
Answer: % Inhibition: 51%; Z score: -9

Question: What does the source list for `O=C(NC1CNCCC1O)c1cc2c(Cl)cccc2[nH]1` (stereo not given)?
Answer: % Inhibition: -3%; Z score: 0.71

Question: Which “% Inhibition” value does the source give for `Cc1cc(N2CCC(N(C)Cc3nc4ccc(F)cc4[nH]3)CC2)ncn1` here?
Answer: The value was -13%.

Question: And the Z score?
Answer: Its Z score is 2.24.

Question: `CCOc1ccc2nc(CN(CC)CC3CCN(C4CCN(C)CC4)CC3)ccc2c1` was tested. Which “% Inhibition” value did it give?
Answer: Its value is 80%.

Question: And the Z score?
Answer: Its Z score is -13.89.

Question: What does the source list for `c1ccc(CCC23CN(Cc4ccccn4)CC2CN(Cc2ccns2)C3)cc1` (stereo not given)?
Answer: % Inhibition: 86%; Z score: -17.09

Question: What does the source list for `Cn1cc(CC(=O)N2CC3CN(Cc4ccns4)CC3(CO)C2)c2ccccc21` (stereo not given)?
Answer: % Inhibition: -3%; Z score: 0.46

Question: How did the “% Inhibition” value turn out when `C[C@@H](c1cc2ccccc2o1)N(C)CCC(=O)N1CCN(c2ccc(F)cc2)CC1` was run?
Answer: Its value is -2%.

Question: What about the Z score of the same molecule?
Answer: The Z score was 0.48.

Question: `O=C1CN(C(=O)c2ccnc3ccccc23)CCN1Cc1ccccc1F` was tested. Which “% Inhibition” value did it give?
Answer: The value was 68%.

Question: What about the Z score of the same molecule?
Answer: The Z score was -13.41.

Question: What does the source list for `O=C(c1ccnc2ccccc12)N1CCN(C2CCOCC2)CC1`?
Answer: % Inhibition: -6%; Z score: 0.98

Question: What does the source list for `CN(CC(=O)N[C@H]1CCCN(c2cnccn2)C1)C1CCNCC1`?
Answer: % Inhibition: -7%; Z score: 1.05

Question: `Cc1noc(-c2ccnc(NC[C@@H](c3ccccn3)N3CCOCC3)c2)n1` was tested. Which “% Inhibition” value did it give?
Answer: Its value is 95%.

Question: What about the Z score of the same molecule?
Answer: The Z score was -18.79.

Question: With `Cc1noc(-c2ccnc(NC[C@H]3CCN(CC(F)(F)F)C3)c2)n1` as the molecule, how does the “% Inhibition” value read?
Answer: Its value is 2%.

Question: What about the Z score of the same molecule?
Answer: The Z score was -0.25.

Question: For `Cc1noc(-c2ccnc(NCCc3coc(-c4ccccc4)n3)c2)n1`, which “% Inhibition” value is on record?
Answer: The value was 0%.

Question: And the Z score?
Answer: The Z score was -0.05.

Question: Which “% Inhibition” value does the source give for `c1cc(Nc2ccnc(C3CC3)n2)cc(N2CCCCCC2)c1` here?
Answer: The value was -1%.

Question: What about the Z score of the same molecule?
Answer: Its Z score is 0.19.

Question: With `Cc1cccc(Nc2ccnc(Nc3ccc(N4CCN(C)CC4)cc3)n2)c1` as the molecule, how does the “% Inhibition” value read?
Answer: Its value is 89%.

Question: And the Z score?
Answer: Its Z score is -13.46.

Question: `CC(C)N1CCN(c2cccc(Nc3ncccn3)c2)CC1` was tested. Which “% Inhibition” value did it give?
Answer: The value was 5%.

Question: What about the Z score of the same molecule?
Answer: The Z score was -1.03.

Question: Which results are given for `Cc1cnccc1NCCNc1ncc(F)c(N2CCCC2)n1`?
Answer: % Inhibition: 25%; Z score: -3.87

Question: For `CCN(CCN1CCCCCC1)C(=O)NCCNc1ccncc1C`, which “% Inhibition” value is on record?
Answer: Its value is -11%.

Question: What about the Z score of the same molecule?
Answer: Its Z score is 2.32.

Question: How did the “% Inhibition” value turn out when `Cc1cnccc1NCCNCc1cnc(N2CCCCC2)nc1` was run?
Answer: The value was 57%.

Question: What about the Z score of the same molecule?
Answer: Its Z score is -12.25.

Question: How did the “% Inhibition” value turn out when `Cc1cnccc1NCCNCc1cccc(OCCCCN2CCOCC2)c1` was run?
Answer: Its value is 95%.

Question: What about the Z score of the same molecule?
Answer: Its Z score is -20.36.

Question: With `CN(CCCNc1nccc2ncncc12)CC(F)(F)F` as the molecule, how does the “% Inhibition” value read?
Answer: Its value is -2%.

Question: What about the Z score of the same molecule?
Answer: The Z score was 0.32.

Question: Which results are given for `Cc1cccc(-c2cccc(N3CCC(NCc4cc(C)[nH]n4)CC3)c2)c1`?
Answer: % Inhibition: -7%; Z score: 1.27

Question: `Cc1ccccc1-c1cccc(N2CCC(NCC3CCNCC3)CC2)c1` was tested. Which “% Inhibition” value did it give?
Answer: Its value is 98%.

Question: And the Z score?
Answer: Its Z score is -19.56.

Question: Which “% Inhibition” value does the source give for `Cc1cccc(-c2cccc(N3CCC(NC[C@H]4CCC(=O)N4)CC3)c2)c1` here?
Answer: The value was 1%.

Question: And the Z score?
Answer: Its Z score is -0.25.

Question: What does the source list for `Cc1cccc2c(NCCCCN3CCN(CCO)CC3)ncnc12`?
Answer: % Inhibition: -12%; Z score: 1.79

Question: Which “% Inhibition” value does the source give for `CCc1ccc2ncnc(NCCCN3CCN(CCO)CC3)c2c1` here?
Answer: The value was 65%.

Question: And the Z score?
Answer: Its Z score is -12.99.

Question: With `NC(=O)C1CCN(CCCNc2ncnc3ccccc23)CC1` as the molecule, how does the “% Inhibition” value read?
Answer: The value was 14%.

Question: And the Z score?
Answer: The Z score was -2.8.

Question: `Cc1cc(O)c2cccc(-c3cccc(C(=O)NCCCN4CCCC4)c3)c2n1` was tested. Which “% Inhibition” value did it give?
Answer: The value was -1%.

Question: What about the Z score of the same molecule?
Answer: The Z score was 0.22.

Question: Which results are given for `Cc1ccc(-c2cccc3c(C(=O)NCCCN4CCC(N5CCCCC5)CC4)cc(C)nc23)cc1`?
Answer: % Inhibition: 98%; Z score: -16.9

Question: For `Cc1cnccc1NCCNC1CCN(C(=O)[C@@H]2CCCO2)CC1`, which “% Inhibition” value is on record?
Answer: Its value is -9%.

Question: And the Z score?
Answer: The Z score was 1.97.

Question: With `Cn1cncc1[C@@H]1CNC[C@H]1CNC(=O)c1ccccc1NC1CCCCC1` as the molecule, how does the “% Inhibition” value read?
Answer: Its value is 75%.

Question: And the Z score?
Answer: The Z score was -14.83.

Question: What does the source list for `COC(CN(Cc1nc(N)nc(Nc2ccc(C)cc2)n1)Cc1nc(N)nc(Nc2ccc(C)cc2)n1)OC`?
Answer: % Inhibition: 85%; Z score: -18.33

Question: How did the “% Inhibition” value turn out when `CCOc1cc(C(=O)NC2CCN(CC3CCCC3)CC2)cc(-c2ccccc2)c1OC` was run?
Answer: The value was 71%.

Question: And the Z score?
Answer: The Z score was -12.46.

Question: With `CN(C)CCn1ncc(C(=O)NC2CCN(CC3CCCC3)CC2)c1-c1ccccc1` as the molecule, how does the “% Inhibition” value read?
Answer: Its value is 0%.

Question: What about the Z score of the same molecule?
Answer: Its Z score is 0.06.

Question: What does the source list for `Cc1ccc2nc(NC[C@H]3CCN(C4CC4)C3)cc(C)c2c1`?
Answer: % Inhibition: 55%; Z score: -8.34

Question: Which results are given for `Cc1ccc2cc(CNC[C@H]3CCN(C4CC4)C3)ccc2n1`?
Answer: % Inhibition: 0%; Z score: 0.09

Question: `CCc1ccc2nc(NC[C@H]3CCCN3C)cc(C)c2c1` was tested. Which “% Inhibition” value did it give?
Answer: The value was -2%.

Question: What about the Z score of the same molecule?
Answer: The Z score was 0.32.

Question: Which “% Inhibition” value does the source give for `COc1ccnc(NCCCc2nc(-c3ccncc3)cs2)n1` here?
Answer: The value was 69%.

Question: And the Z score?
Answer: Its Z score is -13.68.

Question: How did the “% Inhibition” value turn out when `Nc1nnc(CCCNc2nccc(-c3ccncc3)n2)s1` was run?
Answer: The value was -9%.

Question: And the Z score?
Answer: The Z score was 1.91.

Question: For `c1ccc2c(Nc3ccc4[nH]cnc4c3)c3ccccc3nc2c1`, which “% Inhibition” value is on record?
Answer: Its value is 98%.

Question: What about the Z score of the same molecule?
Answer: Its Z score is -19.44.

Question: `Clc1cc(Nc2c3ccccc3nc3ccccc23)ccc1Oc1ccc2ccccc2c1Cl` was tested. Which “% Inhibition” value did it give?
Answer: Its value is -10%.

Question: And the Z score?
Answer: Its Z score is 1.68.

Question: What does the source list for `CC(C)Nc1cc(-c2cc(OC(F)(F)F)ccc2O)ncn1`?
Answer: % Inhibition: 1%; Z score: -0.31

Question: For `Oc1ccc(OC(F)(F)F)cc1-c1ccc2nccn2n1`, which “% Inhibition” value is on record?
Answer: The value was 86%.

Question: What about the Z score of the same molecule?
Answer: The Z score was -17.13.

Question: `c1cc(-c2noc(C34CCCN(CCC3)C4)n2)cc(-n2ccnc2)c1` was tested. Which “% Inhibition” value did it give?
Answer: Its value is 9%.

Question: What about the Z score of the same molecule?
Answer: Its Z score is -1.87.

Question: What does the source list for `c1ccc(CNc2ccc(-c3noc(C45CCCN(CCC4)C5)n3)cn2)cc1`?
Answer: % Inhibition: 81%; Z score: -17.51

Question: For `c1ccc(-c2nc3c(c(NCCNc4ncccn4)n2)CCC3)nc1`, which “% Inhibition” value is on record?
Answer: The value was 41%.

Question: What about the Z score of the same molecule?
Answer: The Z score was -7.15.

Question: For `Cc1cc(F)ccc1CNc1ccc(N2CCN(C)CC2)nc1`, which “% Inhibition” value is on record?
Answer: Its value is 3%.

Question: And the Z score?
Answer: The Z score was -0.45.

Question: How did the “% Inhibition” value turn out when `Cc1c(CN2CCC(O)(Cn3ccnc3)CC2)[nH]c2c(Cl)cccc12` was run?
Answer: The value was 95%.

Question: What about the Z score of the same molecule?
Answer: Its Z score is -16.38.

Question: With `OC1(Cn2ccnc2)CCN(Cc2ccnc3ccccc23)CC1` as the molecule, how does the “% Inhibition” value read?
Answer: The value was -5%.

Question: What about the Z score of the same molecule?
Answer: The Z score was 0.98.

Question: Which results are given for `CCn1cc(-c2cccc(C(=O)N[C@@H](C)CN3CCc4ccccc4C3)c2)cn1`?
Answer: % Inhibition: 53%; Z score: -10.47

Question: Which results are given for `CNC(=O)c1ccc(C(=O)Nc2nc(C3(C)CC3)ns2)cn1`?
Answer: % Inhibition: 23%; Z score: -4.92

Question: What does the source list for `Cc1cc(C)c(C)c(S(=O)(=O)NC2COCC2Cc2ccncc2)c1C` (stereo not given)?
Answer: % Inhibition: 0%; Z score: -0.02

Question: For `CCCC(=O)NC1COCC1Cc1ccncc1` (stereo not given), which “% Inhibition” value is on record?
Answer: The value was 82%.

Question: What about the Z score of the same molecule?
Answer: Its Z score is -16.24.

Question: Which results are given for `COCCC(=O)NC1COCC1Cc1ccnc2ccccc12` (stereo not given)?
Answer: % Inhibition: 1%; Z score: -0.24
